Only some compounds are listed: those with a hit (about 12% of all), similar ones and a draw of the others.
CHX counter – affects cycloheximide protein synthesis inhibition readout, counter-screen; cell reporter, cycloheximide protein synthesis inhibition counterscreen; 12% of 300,000 active; max response, %; in the data active = max response mostly above about 13%, no sharp cut-off; inactive = mostly below about 14%; also: read at 38.3 µM for the half of the compounds with a filed dose; 0% is about no effect
Sm TGR inh – S. mansoni TGR enzyme inhibition; 3% of 360,000 active; purified TGR, DTNB reduction, TNB absorbance 405 nm; Potency, µM (doses to about 114 µM), for the others: top-dose activity change, negative = inhibition, usual class: inhibitors; AID 485364; Q962Y6; active = well fitted inhibition curve with a large enough effect; inconclusive = small, poorly fitted or top-dose-only effect; inactive = no such curve, though single readings can be large or run the other way; also: potency is read from the fitted curve at half-maximal effect; % is scaled to controls: 0 for no effect and ±100 for the full control effect; nearly all actives have a fitted effect of over 60% in size
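TGR 20 nM + NADPH 100 uM (dispensed conc.), cpd preinc 15 min RT; start with NADPH (500 uM addition) then DTNB (15 mM addition). Kinetic TNB absorbance, 405 nm filter. Four-parameter Hill fit across titration.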
FMDV antiviral – blocks foot and mouth disease virus; 1.2% of 410,000 active; Potency, µM (titrated, usually from 57.9 µM), without a hit: top-dose activity change, negative = inhibition, usual class: inhibitors; FMDV antiviral cell-based qHTS; calls by dose curve; tested in HEK293T cells; also: read-out not given here; potency is read from the fitted curve at half-maximal effect; % is scaled to controls: 0 for no effect and ±100 for the full control effect; nearly all actives have a fitted effect of over 45% in size
Shiga toxin inh – inhibitors of Shiga toxin in Vero cells; AID 2315; Vero cells, Shiga toxin protein synthesis inhibition reporter; inhibition, % at 38.7 µM; 9.2% of 290,000 active; in the data active = inhibition mostly above about 28%, no sharp cut-off; inactive = mostly below about 43%; also: 0% is about no effect
* hit, by the source's call; ? = inconclusive; nt = no result given.

SMILES	CHX counter	Sm TGR inh	FMDV antiviral	Shiga toxin inh
CCOC(=O)c1oc2c(c1C)-c1nn(Cc3cccc(Cl)c3)cc1CC2	nt	-0.7%	?	nt
CC(=O)Nc1ccc2c(c1)C(=O)c1ccccc1C2=O	51.1*	3.7%	57.0%	83.6*
Oc1ccc(-c2cc(-c3ccc(O)cc3)nc(-c3ccccc3)n2)cc1	-4.4	4.3%	-10.3%	-8.5
COc1cccc(N2CC(NC(=O)c3cc(Cl)ccc3OC)CC2=O)c1 (centres undefined)	nt	8.7%	-6.2%	nt
Cc1ccc(-c2noc(CNC(=O)c3ccc(C(C)(C)C)cc3)n2)cc1	nt	27.7%	-1.1%	nt
COc1ccccc1CN1CCNC(=O)C1CC(=O)NC1Cc2ccccc2C1 (centres undefined)	-1.4	-35.7%	6.9%	-10.7
COc1ccc(C(=O)Nc2ccc(N3CCCCC3)cc2)cc1Br	37.4*	-5.0%	8.9%	65.6*
Cc1cc(OC(=O)N2CCCCC2)cc(C)c1Cl	19.5	-1.4%	-2.1%	47.8
O=C(c1ccc2c(c1)OCCO2)N(Cc1cccnc1)c1nc2ccc(F)cc2s1	nt	4.6%	0.0%	nt
CC1=CC(C)(C)Nc2ccc(Cc3ccc4c(c3)C(C)=CC(C)(C)N4)cc21	-6.6	3.98µM*	13.8%	-6.4
Cc1cccc(CC(C)NC(=O)c2cc(COc3ccc(F)cc3F)on2)n1 (centres undefined)	49.1*	8.4%	-10.5%	45.3*
CN(/N=C/c1ccncc1)c1cnc2ccccc2n1	47.9*	3.4%	23.8%	75.3*
O=C(NNC(=S)Nc1ccc(Cl)cc1Cl)C1CC1	26.2*	1.8%	0.0%	20.5
O=C(COc1ccccc1)N/N=C/c1sc(=O)n(Cc2cccc(C(=O)O)c2)c1Cl	-1.8	35.5µM*	-4.6%	-5.6
C/C(=N\NC(=S)NC(C)C)c1cccc([N+](=O)[O-])c1	-1.3	?	1.8%	-0.7
NC(=O)CSc1oc(-c2ccco2)nc1S(=O)(=O)c1ccc(Br)cc1	10.6	17.8µM*	2.6%	21.9
Clc1ccc(CNc2ccccn2)cc1	30.8*	15.6%	8.5%	54.5*
Cn1c(SCc2ccccc2)nnc1-c1ccc2c(c1)OCO2	49.0*	36.3%	35.6%	75.4*
CC(C)C(=O)Nc1ccc2c(c1)nc1n2CCSC1	18.7	4.8%	33.3%	39.9*
Cc1cccn2c(=O)c3cc(C(=O)NC4CCCCCC4)sc3nc12	-5.0	35.5µM*	12.6%	21.2
CCOc1ccc(-c2c(C)nn3c(C)c(C(=O)NCC(C)c4ccccc4)cnc23)cc1OCC (centres undefined)	nt	-1.6%	-9.3%	nt
O=C(CSc1cn(CC(=O)N2CCCCCC2)c2ccccc12)Nc1ccccc1F	nt	0.7%	?	nt
CC1CCn2c(nc3cc(C(=O)NCc4ccc(OC(C)C)cc4)ccc32)C1 (centres undefined)	nt	18.3%	42.2%	nt
CCCn1c(SCC(=O)NCc2ccco2)nnc1-c1ccncc1	-1.2	nt	-1.3%	19.8
O=C(CSc1ccc(-c2ccco2)nn1)NCCc1ccccc1	7.9	11.2µM*	3.9%	-9.7
SMILES	CHX counter	Sm TGR inh	FMDV antiviral	Shiga toxin inh
CCc1nc2nc(C)c(NS(=O)(=O)c3ccc(C(C)(C)C)cc3)c(=O)n2[nH]1	nt	-1.9%	5.7%	nt
COc1cc2ccccc2cc1C(=O)Nc1ccc(O)cc1	44.4*	1.1%	28.5%	62.8*
Cc1ccc(NC(=S)NCCC(c2ccccc2)c2ccccc2)c(C)c1	9.8	11.6%	9.9%	-2.1
O=C(N/N=C(\c1ccccc1)c1cccnc1)c1cc(O)ccc1O	-2.4	39.8µM*	nt	-11.8
CCn1c(CNC(=O)Cc2ccc(OC)cc2)nnc1SCCOc1ccccc1	-6.0	-22.5%	?	-19.1
Cc1nc(C(C)NC(=O)c2cc(COc3ccc(C)c(C)c3)on2)c(C)s1 (centres undefined)	41.5*	7.2%	60.3%	125.1*
Cc1ccc(-n2c(=O)[nH]c3ccc(Br)cc3c2=O)cc1	nt	1.9%	-5.4%	nt
CCCN1C(=O)SC(CC(=O)Nc2ccccc2C)C1=O (centres undefined)	1.2	-34.6%	-1.0%	-4.6
COc1ccc(C(=O)Oc2c(C)occc2=O)cc1OC	-2.7	6.7%	0.5%	-3.1
CCCOC(=O)c1c(N)sc2c1CCC2	-2.5	?	-2.8%	10.2
N#CC(CO)(Cc1ccc(OC(F)F)cc1)c1nc2ccccc2[nH]1 (centres undefined)	22.6*	-2.5%	35.3%	39.9*
N#CCCn1c(=O)c(-c2ccccc2)nc2cnc(OCc3ccccc3)nc21	nt	nt	-20.8%	nt
Cc1ccc(C)c(NC(=O)c2ccccn2)c1	31.6*	-6.0%	57.2%	47.3*
N/C(=N\OC(=O)Cc1cccs1)c1cccc([N+](=O)[O-])c1	25.6*	0.9%	17.8%	43.9*
O=C(N/N=C/C(Br)=C/c1ccccc1)c1ccncc1	37.9*	-23.9%	4.2%	72.6*
CCN(CC)CC(=O)NC1CCCc2c1cnn2-c1cc(F)cc(F)c1 (centres undefined)	nt	nt	35.0%	nt
COc1ccc2[nH]c(=O)c(CNc3ccccc3C)cc2c1	43.3*	?	22.0%	90.5*
Cc1cc(C)n2nc(SCC(=O)c3ccc[nH]3)nc2n1	-0.9	31.6µM*	25.3%	-1.7
Nc1ccc(-c2nc3ccc(C(=O)O)cc3s2)cc1	-8.1	0.8%	?	-19.7
CC1S/C(=N/N=C2CCCCC2)NC1=O (centres undefined)	30.1*	9.1%	-14.0%	32.7
CCCSc1ncc(Cl)c(C(=O)N2CCN(c3ccc(OC)cc3)CC2)n1	nt	-0.4%	-4.7%	nt
O=C(Nc1cccc(-c2nc3ccccc3o2)c1)c1cccc2c(Cl)cccc12	nt	3.6%	-8.1%	nt
CCOC(=O)c1[nH]c2ccccc2c1NC(=S)Nc1ccccc1	23.0*	-33.0%	7.4%	28.4
Cc1ccc(S(=O)Cc2nc(-c3ccc(C(=O)NC(C)c4ccccc4)cc3)oc2C)cc1 (centres undefined)	nt	14.1µM*	-30.4%	nt
O=C(CCNc1ccc(F)c(Cl)c1)c1ccco1	10.4	8.91µM*	nt	6.7
SMILES	CHX counter	Sm TGR inh	FMDV antiviral	Shiga toxin inh
Cc1ccc(CNC(=O)C2CCN(C(=O)c3cnn(-c4ccccc4)c3-n3cccc3)CC2)cc1	nt	-2.1%	-20.5%	nt
O=c1/c(=C/c2ccccn2)sc2nc3ccccc3n12	35.8*	1.8%	10µM*	125.5*
CCN(CC)c1ccc(/C=N/NC(=O)c2cnccn2)cc1	42.1*	-2.9%	30.9%	108.3*
Cc1ccc(-c2nnn(CCC(=O)NC(C)(C)C)n2)cc1	31.9*	-17.6%	64.5%	52.3*
CC1=C(C(=O)OCC2CCCCC2)C(c2ccc(Cl)cc2Cl)CC(=O)N1 (centres undefined)	nt	6.7%	?	nt
COc1ccc(S(=O)(=O)N(C)CC(=O)Nc2ccc3c(c2)OCO3)cc1	15.4	5.0%	nt	10.5
COCCC(=O)NC12CC3CC(CC(C3)C1)C2	-2.3	6.8%	25.2%	-6.6
CCCCNC(=S)NC(=O)c1ccc(Cl)cc1Cl	31.8*	?	4.5%	39.9
Cc1ccc2oc(C(=O)N(Cc3ccc(N(C)C)cc3)C3CCS(=O)(=O)C3)c(C)c2c1 (centres undefined)	15.8*	-14.2%	-17.9%	16.0
CC(C)(C)n1cnc2cc(NS(=O)(=O)c3ccccc3)ccc21	18.2*	-18.6%	-22.7%	23.9

Compound activity from PubChem BioAssay.
